# Experimental data reported in PubChem BioAssay (NCI).
# About 83,000 compounds went through this panel and 20% of them were active in at least one assay; those are over-represented in the sample as a whole.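 48-hour exposure, single concentration, 96-well plates; percent growth endpoint where 0 means no net growth. Active: below 10.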 Active and inactive are the calls of the source.
# System: A498 renal
# Assay: NCI-60 one-dose screen, 48 h (100 = growth as untreated, 0 = no growth, -100 = all killed)
# Details: 10 µM unless noted
# Method: Growth inhibition of the A498 human tumor cell line is measured as a screen for anti-cancer activity. Cells are grown in 96 well plates and exposed to the test compound for 48 hours. Compounds are tested at a single concentration, which is 10^-5 M for most compounds. The reported endpoint is percent growth (GI% or GIPRCNT), where numbers from 0 - 100% represent growth inhibition, and numbers from -100% - 0 represent cell death. For example, a value of 40 represents 60% growth inhibition. A value of 0 means no net growth occurred over the course of the experiment. A value of -40 indicates 40% of cells at the beginning of the experiment died by the end of the experiment. A value of -100 means all cells are dead at the end of the experiment.
# NCI-60 Human Tumor Cell Lines Screen was performed using the standard one-dose NCI protocol, which is described in more detail at https://dtp.cancer.gov/discovery_development/nci-60/default.htm.
# Compounds with GIPRCNT values below 10 were considered active. Activity score was based on GIPRCNT using the following formula: […]
# Score is 0 for GIPRCNT values of 100 or above, 50 for GIPRCNT values of 0, and 100 for GIPRCNT values of -100.
row,Structure (SMILES),growth
1,C/C=C/C/C=C/[C@H](C)C[C@H](O)[C@@H]1C[C@@H]2O[C@H]2/C=C/[C@H](O)[C@@H](O)/C=C/C[C@H](C)CC(=O)O1,115% (inactive)
2,COc1ccc(C2CC(=O)c3c(O)cc(OC4OC(COC5OC(C)C(O)C(O)C5O)C(O)C(O)C4O)cc3O2)cc1O (stereo not given),132% (inactive)
3,CC(=O)Nc1nc(C)c(C(=O)N/N=C/c2cccs2)s1,92.4% (inactive)
4,CCOC(=O)C1=C(c2ccccc2)NC(=O)NC1CN1C(=O)c2ccccc2C1=O (stereo not given),118% (inactive)
5,CCCCCCCCCCCCCCCCC(=O)O.CCCCCCCCCCCCCCCCCC(=O)O.CCCCCCCCCCCCCCCCCC(=O)O.CCCCCCCCCCCCCCCCCC(=O)O.CCCCCCCCCCCCCCCCCC(=O)O.CO[CH-]OC12COC1CC(O)C1(C)C(O)C(OC(C)O)C3=C(C)C(OC(=O)C(O)C([NH-])c4ccccc4)CC(O)(C(OC(=O)c4ccccc4)C21)C3(C)C.[Cu+].[Zn].[Zn].[Zn].[Zn].[Zn] (stereo not given),45.6% (inactive)
6,Nc1cc2c(cc1Br)[nH]c(=O)c1ccccc12,56% (inactive)
7,C=C[C@]1(C)C=C2C(=O)[C@@]3(O)OC[C@@]4(CCCC(C)(C)C43O)C2(O)C(O)C1 (stereo not given in full),99.4% (inactive)
8,N#Cc1c2cccnc2c2nnc3cc(Cl)c(Cl)cc3n12,80.9% (inactive)
9,Cc1ccc(C(=O)C(Br)C(Br)c2ccccc2)cc1 (stereo not given),75.6% (inactive)
10,COc1ccc(C(=O)c2no[n+]([O-])c2C(=O)c2ccc(OC)cc2)cc1,116% (inactive)
11,O=C1N/C(=N\c2nnc(-c3ccc(O)cc3)s2)S/C1=C\c1ccccc1O,107% (inactive)
12,O=C(NCCCl)Nc1nccnc1OCc1ccc(F)cc1,105% (inactive)
13,C/C(=N\Nc1cccc(Cl)n1)c1ccccn1,-1.3% (active)
14,CCCCCCCCCC(C)NC(=O)CCl (stereo not given),91.3% (inactive)
15,CCn1cnc(C[C@H](NC(=O)[C@@H](NC(=O)Nc2cc(C(F)(F)F)cc(C(F)(F)F)c2)C(C)C)C(=O)OC)c1,-89.5% [100 µM] (active)
16,CCOC(=O)c1ccc2n1CCCc1cnc(NC(C)=O)nc1-2,74.3% (inactive)
17,NC(=O)CC(NC(=O)COc1ccc(Cl)cc1Cl)C(=O)O (stereo not given),88% (inactive)
18,COC(=O)CC(=O)C(=O)OC,113% (inactive)
19,O=C(Nc1cccc(Cn2c(=O)[nH]c3ccc(Oc4ncccn4)cc3c2=O)c1)c1cc(Cl)cc(Cl)c1,85.3% (inactive)
20,Cc1cc2cn3c4ccc(O)cc4nc(N)c3c2cc1C,21.1% (inactive)

row,Structure (SMILES),growth
1,COC(=O)[C@H](Cc1cn(C)cn1)NC(=O)[C@H](CC(=O)OCc1ccccc1)NC(=O)Nc1cc(C(F)(F)F)cc(C(F)(F)F)c1,-92.3% [100 µM] (active)
2,Brc1c(-c2ccncc2)nc2n1CCS2,77.6% (inactive)
3,CCOC(=O)c1c(C)oc2ncnc(Nc3ccc(NC(=O)Nc4ccc(CC)cc4)cc3)c12,109% (inactive)
4,CC(C)(C)c1cc(C[P+](c2ccc(Cl)cc2)(c2ccc(Cl)cc2)c2ccc(Cl)cc2)cc(C(C)(C)C)c1O,98.5% (inactive)
5,CCOC(=O)c1c(C)oc2ncnc(Nc3ccc(NC(=O)Nc4cccc(Cl)c4)cc3)c12,63% (inactive)
6,c1cc(C2CCCCC2)ccc1OCCCCCCN1CCNCC1,61.5% (inactive)
7,Clc1ccc(N/N=C/c2ccccn2)nc1,-3.65% (active)
8,CCOC1=C(Cl)C(=O)C(OCC)=C(Cl)C1=O,128% (inactive)
9,CCn1cnc(C[C@H](NC(=O)[C@@H](NC(=O)Nc2cc(C(F)(F)F)cc(C(F)(F)F)c2)C(C)(C)C)C(=O)OC)c1,-91.6% [100 µM] (active)
10,CC(O)C(N)=O (stereo not given),103% (inactive)
11,CCOC(=O)CNS(=O)(=O)CC(=O)c1ccccc1,117% (inactive)
12,C#CCCCCCCC[C@@H]1OC(=O)[C@H]([C@@H](C)CC)NC(=O)[C@H]([C@@H](C)CC)NC(=O)CC(=O)[C@@H]1C,92.7% (inactive)
13,CC(C)OCC1CO1 (stereo not given),117% (inactive)
14,Cc1[nH]n(C(=S)Nc2nc3cc(Cl)c(F)cc3s2)c(=O)c1N=Nc1ccc(F)c(Cl)c1,65.8% (inactive)
15,COc1ccc(-n2nnnc2-c2cn[nH]c2C(F)(F)F)cc1,83.2% (inactive)
16,CCCCCCCCCC[N+](C)(C)N,105% (inactive)
17,CC[C@@H](C)/C=C(C)/C=C/C(=O)c1c(O)c(-c2ccc(OC(=O)[C@@]34CC[C@@](C)(C(=O)O3)C4(C)C)cc2)cn(O)c1=O,49.8% (inactive)
18,CC1(C)NC(=S)NC1=O,88.3% (inactive)
19,COc1cccc(NC(=O)NCCNc2nccc(-c3c(-c4ccc(F)cc4)nc4sccn34)n2)c1,77.1% (inactive)
20,O=C1/C(=N\c2cc(=O)[nH]n2S(=O)(=O)c2ccccc2)Nc2ccccc21,98.2% (inactive)
